Bioassay records: PubChem BioAssay, Broad Institute
A selection: hits, their analogues and other compounds. The true share with any hit is near 2.3%.
Rtt109 Vps75 = C. albicans Rtt109 histone acetyltransferase inhibition | AID 540336 | inhibition, % at 34.9 µM | purified Rtt109/Vps75, ThioGlo CoA-SH fluorescence, 4 h | 330,000 compounds, 0.16% hits | Q5AAJ8;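 active = inhibition of at least 50% in every replicate; inconclusive = best replicate reaches 50% inhibition but some replicates fall short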
SIRT5 block = sirtuin-5 (human) deacylase inhibition. AID 652115. Q9NXA8. 330,000 compounds, 1.1% hits. inhibition, % at 15 µM. Purified SirT5, succinyl-peptide AMC, trypsin-coupled fluorescence; in the data active = inhibition above about 15%; inconclusive = no clear call, values can overlap the other calls
DENV2 CPE = inhibitors of DENV2 cytopathic effect | DENV2-infected cells, cytopathic effect rescue, plate reader | CPE inhibition, % at 9.99 µM | 350,000 compounds, 1.7% hits | AID 651640; in the data active = CPE inhibition above about 20%, passing the limit was not always enough; inconclusive = no clear call, values can overlap the other calls; tested in BHK-21 cells;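 note: 0% = median of neutral control wells and 100% = median of positive control wells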
PDI inh = blocks human protein disulfide isomerase activity; P07237; PDI insulin aggregation turbidity, A650, 90 min; inhibition, % at 10 µM; 350,000 compounds, 0.052% hits; AID 588391;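 active = mean inhibition across replicates of 30% or more, whatever share of single replicates reach that level; inconclusive = mean inhibition below 30% while every single replicate reaches 30%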
Target sequence (P07237 whole entry, looked up): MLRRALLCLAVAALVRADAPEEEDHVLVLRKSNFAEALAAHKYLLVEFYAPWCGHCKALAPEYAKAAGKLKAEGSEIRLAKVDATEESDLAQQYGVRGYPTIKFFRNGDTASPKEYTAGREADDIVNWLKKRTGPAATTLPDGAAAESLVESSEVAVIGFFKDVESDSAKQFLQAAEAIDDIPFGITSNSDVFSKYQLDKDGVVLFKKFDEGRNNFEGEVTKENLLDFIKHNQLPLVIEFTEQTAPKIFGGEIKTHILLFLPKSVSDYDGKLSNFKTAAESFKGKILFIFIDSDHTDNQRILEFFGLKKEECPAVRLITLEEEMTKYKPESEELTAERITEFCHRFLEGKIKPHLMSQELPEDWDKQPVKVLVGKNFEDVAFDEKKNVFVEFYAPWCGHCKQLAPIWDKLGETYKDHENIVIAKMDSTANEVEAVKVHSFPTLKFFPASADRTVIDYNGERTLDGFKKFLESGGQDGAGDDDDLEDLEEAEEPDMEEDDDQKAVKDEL
ERp5 block = blocks human ERp5 reductase activity on insulin; ERp5 insulin aggregation, absorbance 650 nm, 90 min; 350,000 compounds, 0.05% hits; Q15084; AID 651711; inhibition, % at 9.99 µM;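 active = mean replicate inhibition above about 25%, with every replicate also reaching it, limit read from the data, passing the limit was not always enough; inconclusive = only one of those two criteria met; inactive = neither criterion met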
* marks the source's active call; other numbers are inactive results; u = inconclusive; x = no result given; ! = a repeat was not active.

SMILES | Rtt109 Vps75 | SIRT5 block | DENV2 CPE | PDI inh | ERp5 block
N#C[C@@H]1[C@H](c2ccccc2C2=CCCC2)[C@H](CO)N1C(=O)C1CC1 | x | 3 | 22* | x | 0
CNC(=O)C[C@H]1CC[C@@H]2[C@H](COc3ccc(NC(=O)c4cccs4)cc3C(=O)N2C)O1 | x | x | 2 | x | x
COCC(=O)N(C)C[C@@H]1[C@@H](c2ccccc2)[C@H](CO)N1C(=O)Cc1cccnc1 | x | 1 | -7 | x | 3
CN(c1ccc(O)cc1)c1nc(O)c(C2=c3ccccc3=NC2=O)s1 | 13 | 20* | -4 | 4 | 1
Cc1ccc2nc(-c3ccc(C#N)cc3)c(Cc3ccccc3C(F)(F)F)n2c1 | x | 1 | 63* | x | 3
CCOC(=O)C1=C(C)N=c2sc(=Cc3ccc(OCC(=O)O)cc3)c(=O)n2C1c1ccc(Cl)cc1 (stereo not given) | x | 21* | 20 | 0 | 6
CC(=O)Nc1ccc(NC(=O)C2CCCN2C(=O)Nc2ccccc2[N+](=O)[O-])cc1 (stereo not given) | 1 | 21* | -8 | -6 | 16
COC(=O)[C@@]1(CCS(=O)(=O)c2ccccc2)N=C(c2ccc(OCCCO)cc2)O[C@H]1c1ccccc1CN=[N+]=[N-] | x | 1 | 22* | x | -10
C[C@@H]1CN([C@@H](C)CO)C(=O)Cc2cc(NC(=O)Nc3ccc(C(F)(F)F)cc3)ccc2O[C@H]1CN(C)CC1CC1 | x | -7 | -3 | x | 3
CO[C@H]1CN(C)C(=O)c2cc(NC(=O)Nc3ccccc3)ccc2OC[C@H](C)N(C(=O)CN(C)C)C[C@@H]1C | x | -5 | -9 | x | -3
Cc1cccnc1C(NC(=O)C1CCN(Cc2ccc(Cl)cc2)CC1)c1ccccc1 (stereo not given) | x | -1 | 6 | 0 | -3
COc1ccc(S(=O)(=O)Nc2ccc3c(c2)CC(=O)N([C@H](C)CO)C[C@@H](C)[C@@H](CN(C)Cc2ccc4c(c2)OCO4)O3)cc1 | x | 3 | 1 | x | 3
CCOc1cc(OCC)cc(C(=O)N2CCC[C@@H]2C(=O)N2CCC[C@@H]2C(=O)NCc2ccccc2Cl)c1 | x | -4 | 81* | x | -6
COc1ccc2c3c([nH]c2c1)[C@H](CO)N(C(=O)C1CCOCC1)CC31CCN(Cc2nccs2)CC1 | x | -6 | -2 | x | 84*
Cc1ccc(/C(O)=C2\C(=O)C(=O)N(C)C2c2ccccc2)cc1 (stereo not given) | x | x | 39* | 5 | 1
Cc1ccc(S(=O)(=O)N(C)C[C@H]2OCCCC[C@@H](C)Oc3ccc(NS(=O)(=O)c4ccc(F)cc4)cc3C(=O)N([C@@H](C)CO)C[C@H]2C)cc1 | x | 22* | -3 | x | 0
COC(=O)CCS(=O)(=O)c1nc(-c2ccccc2)cc(C(F)(F)F)n1 | 68* | x | x | 1 | x
COc1ccc(CN(C)C[C@H]2OCCCC[C@@H](C)Oc3ccc(NC(=O)NC4CCCCC4)cc3C(=O)N([C@H](C)CO)C[C@H]2C)cc1 | x | 19* | -8 | x | -5
CCCCOC(=O)c1sc2nc(N3CCOCC3)c3c(c2c1N)CC(C)(C)OC3 | -2 | 24* | -3 | 8 | 7
O=C(O)CCCCCn1c(SCC(=O)c2ccc(O)c(O)c2)nc2ccsc2c1=O | 7 | x | x | 32* | x
CCN(C(=O)COC(=O)c1cc(=O)[nH]c2ccccc12)c1c(N)n(Cc2ccccc2)c(=O)[nH]c1=O | -6 | -5 | 65* | 9 | 2
CC1(NC(=O)c2cc(Cl)nc3ccccc23)CCS(=O)(=O)C1 (stereo not given) | -10 | -3 | 54* | -19 | -8
COc1ccc(CN(C)C[C@H]2Oc3c(NS(=O)(=O)c4ccc(C)cc4)cccc3C(=O)N([C@H](C)CO)C[C@H]2C)cc1 | x | -5 | -3 | x | 2
CCNC(=O)C[C@@H]1C=C[C@H](NS(=O)(=O)c2ccc(C)cc2)[C@@H](CO)O1 | x | 0 | 4 | x | 1
CN1[C@@H]2c3ccc(-c4ccc(F)cc4)c(=O)n3C[C@@H]2[C@@H](CO)[C@@H]1C(=O)NCCN1CCCCC1 | x | -2 | 13 | x | 2
SMILES | Rtt109 Vps75 | SIRT5 block | DENV2 CPE | PDI inh | ERp5 block
O=C(C1CCCC1)N1CC2(C1)[C@H](c1ccccc1)[C@@H](CO)N2CC1CC1 | x | -4 | 8 | x | -2
C[C@@H]1CCCCO[C@H](CN(C)S(=O)(=O)c2ccccc2)[C@H](C)CN([C@@H](C)CO)C(=O)c2cc(NS(=O)(=O)c3ccc(F)cc3)ccc2O1 | x | 8 | -4 | x | 4
Cc1noc(C)c1NC(=O)Nc1ccc2c(c1)C(=O)N([C@H](C)CO)C[C@@H](C)[C@@H](CN(C)C(=O)Nc1ccc(C(F)(F)F)cc1)OCCCC[C@@H](C)O2 | x | 1 | -6 | x | 10
COc1ccc(NC(=O)CN(C)CC(=O)Nc2ccc3c(c2)CCC3)cc1 | 3 | 112* | 10 | -6 | -1
Cc1ccc(Cc2c(-c3ccc(C)cc3)nc3ccc(Cl)cn23)cc1 | x | 2 | 25* | -10 | -4
CC(=O)N(Cc1cccc(F)c1)C[C@@H]1[C@@H](c2ccccc2)[C@@H](CO)N1C(C)=O | x | -5 | -4 | x | 2
CCCN(C)C[C@H]1OCCCC[C@@H](C)Oc2ccc(NS(=O)(=O)c3cccs3)cc2C(=O)N([C@@H](C)CO)C[C@@H]1C | x | -4 | 6 | x | 4
C[C@H]1CN([C@@H](C)CO)C(=O)c2cccc(NC(=O)Nc3cccc4ccccc34)c2O[C@H]1CN(C)S(=O)(=O)c1ccccc1 | x | 2 | -9 | x | -2
O=C(CC[C@H]1O[C@@H](n2ccc(=O)[nH]c2=O)[C@H](O)[C@@H]1O)N[C@H](Cc1ccccc1)C(=O)NC1CCCCC1 | x | -2 | -4 | x | 5
C[C@@H]1CCCCO[C@H](CN(C)S(=O)(=O)c2ccc(Cl)cc2)[C@@H](C)CN([C@@H](C)CO)C(=O)c2cc(NC(=O)Nc3ccc(F)cc3)ccc2O1 | x | 2 | 23* | x | -10
COc1ccc(OC)c(NC(=O)CCNC(=O)Cn2cnc3ccccc3c2=O)c1 | 2 | 0 | 1 | 20 | 3
C[C@@H]1CN([C@@H](C)CO)C(=O)c2cc(NC(=O)CCCN(C)C)ccc2O[C@@H](C)CCCCO[C@@H]1CN(C)C(=O)Cc1ccccc1 | x | -2 | 64* | x | 0
CCOC(=O)C[C@H]1c2ccccc2S(=O)(=O)N1c1ccccc1 | 3 | x | 37* | -3 | 5
C[C@@H]1CN([C@H](C)CO)C(=O)CCCn2cc(nn2)CO[C@H]1CN(C)S(=O)(=O)c1cccc(F)c1 | x | -2 | -6 | 12 | 0
Cc1ccsc1C(=O)OCC(=O)N(C)c1c(N)n(Cc2ccccc2)c(=O)[nH]c1=O | 3 | -8 | -3 | -2 | 0
CC(C)CS(=O)(=O)C1=NN2C(=N)/C(=C\c3ccc(OC(=O)c4ccco4)cc3)C(=O)N=C2S1 | -1 | 10 | 4 | 13 | -4
CC(C)(CN1CCN(Cc2ccccc2)CC1)NS(=O)(=O)c1ccc(Cl)cc1 | 8 | -3 | 30* | -2 | 0
CCc1ccccc1NC(=O)CSc1n[nH]c(-c2cccnc2)n1 | 0 | -3 | -3 | -5 | 0
